# Test results: publication PMC4151992
# Biological target: Eukaryotic translation initiation factor 3 subunit I (UniProt P40217)
# Assay: cross-link between two proteins; cross-linking mass spectrometry
# Eukaryotic translation initiation factor 3 subunit A, P38249, sequence (P38249 whole entry): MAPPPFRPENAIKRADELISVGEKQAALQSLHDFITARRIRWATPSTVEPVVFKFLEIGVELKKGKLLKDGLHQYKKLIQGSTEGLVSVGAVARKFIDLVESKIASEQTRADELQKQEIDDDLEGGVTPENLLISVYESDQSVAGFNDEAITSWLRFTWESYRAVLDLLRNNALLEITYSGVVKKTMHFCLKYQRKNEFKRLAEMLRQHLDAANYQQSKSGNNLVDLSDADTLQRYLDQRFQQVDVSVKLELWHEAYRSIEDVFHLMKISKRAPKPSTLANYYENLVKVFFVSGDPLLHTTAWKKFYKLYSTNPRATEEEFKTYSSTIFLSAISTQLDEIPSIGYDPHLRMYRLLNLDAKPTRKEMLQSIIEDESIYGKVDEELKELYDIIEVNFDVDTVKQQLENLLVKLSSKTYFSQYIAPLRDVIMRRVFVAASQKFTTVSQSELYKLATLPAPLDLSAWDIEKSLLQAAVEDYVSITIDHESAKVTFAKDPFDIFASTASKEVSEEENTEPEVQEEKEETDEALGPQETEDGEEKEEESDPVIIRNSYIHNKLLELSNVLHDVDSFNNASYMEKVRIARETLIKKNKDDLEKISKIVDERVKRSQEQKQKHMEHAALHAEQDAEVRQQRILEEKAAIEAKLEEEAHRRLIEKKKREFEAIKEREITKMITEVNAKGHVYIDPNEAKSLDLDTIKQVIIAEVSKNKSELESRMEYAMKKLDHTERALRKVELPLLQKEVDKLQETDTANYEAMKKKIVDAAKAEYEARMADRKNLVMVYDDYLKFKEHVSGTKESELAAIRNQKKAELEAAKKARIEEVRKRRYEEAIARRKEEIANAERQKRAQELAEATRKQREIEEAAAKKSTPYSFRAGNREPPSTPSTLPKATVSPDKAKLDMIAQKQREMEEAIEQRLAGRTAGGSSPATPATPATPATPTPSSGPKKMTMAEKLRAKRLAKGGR
# Eukaryotic translation initiation factor 3 subunit I, sequence (P40217 whole entry): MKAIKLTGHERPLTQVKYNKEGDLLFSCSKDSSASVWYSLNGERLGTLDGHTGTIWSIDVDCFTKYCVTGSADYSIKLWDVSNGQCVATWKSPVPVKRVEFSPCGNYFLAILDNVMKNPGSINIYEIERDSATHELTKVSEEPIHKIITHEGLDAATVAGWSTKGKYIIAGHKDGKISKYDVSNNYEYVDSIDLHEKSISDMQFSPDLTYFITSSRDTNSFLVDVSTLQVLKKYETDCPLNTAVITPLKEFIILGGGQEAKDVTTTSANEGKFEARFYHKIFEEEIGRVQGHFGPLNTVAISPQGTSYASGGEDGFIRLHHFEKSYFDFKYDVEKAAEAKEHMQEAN
substance,measurement,value
"Eukaryotic translation initiation factor 3 subunit A, P38249",listed as a hit,yes
